Reference: the supplement of paper PMC10849652
Targets with a hit are over-represented here; the source holds about 7,900 in all. About 0.6% of all pairs of compound and target were hits. Unmarked numbers belong to inactive results.

Key:
Assay in all cases: log2 fold change, soluble protein after heating vs DMSO (PISA); higher = thermal stabilisation; K562 cells, 10 uM, 30 min; active = over 0.2 and 3.5 SD of the protein, either way, in both replicates (recomputed)
[1] = compound: Cc1ccc(NC(=O)c2ccc(CN3CC[C@H](N(C)C)C3)c(C(F)(F)F)c2)cc1Nc1nccc(-c2cncnc2)n1 [bafetinib]
Method in brief: (§1)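 K562 cells (2×10^6 cells/mL) were treated with 10 μM compound for 30 min, and aliquots were heated for 3 min over 48°C-58°C. Pooled aliquots were extracted in PBS with 0.5% NP-40 at 4°C, and the supernatant after 21,000xg for 90 min was measured by TMTpro 16plex LC-MS/MS with channel sums equalised. Reported thermal stability, relative to control samples and from duplicates, is a log2 fold change.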

[2] = compound: Cc1cccc(CC(=O)N2CCc3c2ccc(-c2cn(C)c4ncnc(N)c24)c3F)n1
Method in brief: as §1

[3] = compound: Cc1cn(-c2cc(NC(=O)c3ccc(C)c(Nc4nccc(-c5cccnc5)n4)c3)cc(C(F)(F)F)c2)cn1 [nilotinib]
Method in brief: as §1

[4] = compound: Cc1nc(Nc2n[nH]c3c2CN(C(=O)N[C@H](CN(C)C)c2ccccc2)C3(C)C)c2sccc2n1
Method in brief: as §1

[5] = compound: Cc1nc(Nc2ncc(C(=O)Nc3c(C)cccc3Cl)s2)cc(N2CCN(CCO)CC2)n1 [dasatinib]
Method in brief: as §1

[6] = compound: Cc1ncc(-c2ccnc(Nc3ccc(S(C)(=O)=O)cc3)n2)n1C(C)C
Method in brief: as §1

[7] = compound: Cn1cc(-c2ccc3c(c2)CCN3C(=O)Cc2cccc(C(F)(F)F)c2)c2c(N)ncnc21
Method in brief: as §1

[8] = compound: Cn1cc(-c2ccc3nnc(C(F)(F)c4ccc5ncccc5c4)n3n2)cn1
Method in brief: as §1

[9] = compound: FC(F)(F)c1ccc(/C=C/c2nc(COc3ccc(CCCCn4ccnn4)cc3)co2)cc1 [mubritinib]
Method in brief: as §1

[10] = compound: Cn1cncc1[C@@](N)(c1ccc(Cl)cc1)c1ccc2c(c1)c(-c1cccc(Cl)c1)cc(=O)n2C [tipifarnib]
Method in brief: as §1

Chain of UniProt Q8N8J7 (Q8N8J7 whole entry, looked up): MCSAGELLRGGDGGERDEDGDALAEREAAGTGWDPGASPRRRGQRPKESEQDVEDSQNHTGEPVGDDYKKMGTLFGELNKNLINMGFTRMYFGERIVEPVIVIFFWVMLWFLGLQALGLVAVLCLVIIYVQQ
Chain of UniProt Q6P3W2 (Q6P3W2 whole entry, looked up): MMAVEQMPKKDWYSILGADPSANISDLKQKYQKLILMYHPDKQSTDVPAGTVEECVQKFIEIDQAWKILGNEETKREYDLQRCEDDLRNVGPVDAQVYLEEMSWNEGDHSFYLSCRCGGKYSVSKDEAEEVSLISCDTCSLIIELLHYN
Chain of UniProt Q01780 (Q01780 whole entry, looked up): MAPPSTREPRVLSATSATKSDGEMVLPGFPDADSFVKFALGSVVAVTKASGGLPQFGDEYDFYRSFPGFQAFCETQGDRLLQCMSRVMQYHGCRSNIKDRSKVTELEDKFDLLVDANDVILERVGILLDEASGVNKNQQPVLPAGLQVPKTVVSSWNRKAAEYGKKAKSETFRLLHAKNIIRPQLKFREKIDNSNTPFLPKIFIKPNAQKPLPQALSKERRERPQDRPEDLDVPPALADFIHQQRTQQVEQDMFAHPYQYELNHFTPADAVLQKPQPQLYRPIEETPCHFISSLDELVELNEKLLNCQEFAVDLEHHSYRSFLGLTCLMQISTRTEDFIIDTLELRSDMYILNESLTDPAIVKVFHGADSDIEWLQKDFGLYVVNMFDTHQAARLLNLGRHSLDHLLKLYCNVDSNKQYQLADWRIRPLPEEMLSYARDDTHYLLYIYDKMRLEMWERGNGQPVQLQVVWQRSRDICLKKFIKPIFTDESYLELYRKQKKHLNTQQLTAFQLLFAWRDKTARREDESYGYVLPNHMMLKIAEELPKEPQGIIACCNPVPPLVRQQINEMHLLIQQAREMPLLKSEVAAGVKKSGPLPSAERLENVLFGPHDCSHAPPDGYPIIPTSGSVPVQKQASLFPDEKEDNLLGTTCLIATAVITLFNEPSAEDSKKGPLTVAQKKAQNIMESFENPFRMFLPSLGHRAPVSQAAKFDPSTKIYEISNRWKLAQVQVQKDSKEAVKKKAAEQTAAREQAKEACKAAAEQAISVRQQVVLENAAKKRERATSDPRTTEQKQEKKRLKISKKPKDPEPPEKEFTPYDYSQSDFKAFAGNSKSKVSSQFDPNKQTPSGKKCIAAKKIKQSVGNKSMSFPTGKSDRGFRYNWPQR
Chain of UniProt P23919 (P23919 whole entry, looked up): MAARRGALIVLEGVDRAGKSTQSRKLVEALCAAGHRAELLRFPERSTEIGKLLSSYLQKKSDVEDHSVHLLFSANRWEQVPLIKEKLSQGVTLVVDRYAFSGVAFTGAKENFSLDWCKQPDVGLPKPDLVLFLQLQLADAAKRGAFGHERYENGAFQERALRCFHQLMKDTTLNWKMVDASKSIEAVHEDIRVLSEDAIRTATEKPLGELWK
Chain of UniProt Q8TCE6 (Q8TCE6 whole entry, looked up): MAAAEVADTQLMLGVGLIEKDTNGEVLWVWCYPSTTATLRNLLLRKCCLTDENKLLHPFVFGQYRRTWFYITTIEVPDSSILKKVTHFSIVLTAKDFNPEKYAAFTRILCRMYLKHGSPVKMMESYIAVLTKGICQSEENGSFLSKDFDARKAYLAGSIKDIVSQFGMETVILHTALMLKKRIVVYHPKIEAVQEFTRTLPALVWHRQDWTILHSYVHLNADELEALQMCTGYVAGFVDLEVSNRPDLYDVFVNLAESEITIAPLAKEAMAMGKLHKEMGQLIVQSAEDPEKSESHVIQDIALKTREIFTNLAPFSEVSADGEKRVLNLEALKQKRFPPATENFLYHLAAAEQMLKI
Chain of UniProt Q16531 (Q16531 whole entry, looked up): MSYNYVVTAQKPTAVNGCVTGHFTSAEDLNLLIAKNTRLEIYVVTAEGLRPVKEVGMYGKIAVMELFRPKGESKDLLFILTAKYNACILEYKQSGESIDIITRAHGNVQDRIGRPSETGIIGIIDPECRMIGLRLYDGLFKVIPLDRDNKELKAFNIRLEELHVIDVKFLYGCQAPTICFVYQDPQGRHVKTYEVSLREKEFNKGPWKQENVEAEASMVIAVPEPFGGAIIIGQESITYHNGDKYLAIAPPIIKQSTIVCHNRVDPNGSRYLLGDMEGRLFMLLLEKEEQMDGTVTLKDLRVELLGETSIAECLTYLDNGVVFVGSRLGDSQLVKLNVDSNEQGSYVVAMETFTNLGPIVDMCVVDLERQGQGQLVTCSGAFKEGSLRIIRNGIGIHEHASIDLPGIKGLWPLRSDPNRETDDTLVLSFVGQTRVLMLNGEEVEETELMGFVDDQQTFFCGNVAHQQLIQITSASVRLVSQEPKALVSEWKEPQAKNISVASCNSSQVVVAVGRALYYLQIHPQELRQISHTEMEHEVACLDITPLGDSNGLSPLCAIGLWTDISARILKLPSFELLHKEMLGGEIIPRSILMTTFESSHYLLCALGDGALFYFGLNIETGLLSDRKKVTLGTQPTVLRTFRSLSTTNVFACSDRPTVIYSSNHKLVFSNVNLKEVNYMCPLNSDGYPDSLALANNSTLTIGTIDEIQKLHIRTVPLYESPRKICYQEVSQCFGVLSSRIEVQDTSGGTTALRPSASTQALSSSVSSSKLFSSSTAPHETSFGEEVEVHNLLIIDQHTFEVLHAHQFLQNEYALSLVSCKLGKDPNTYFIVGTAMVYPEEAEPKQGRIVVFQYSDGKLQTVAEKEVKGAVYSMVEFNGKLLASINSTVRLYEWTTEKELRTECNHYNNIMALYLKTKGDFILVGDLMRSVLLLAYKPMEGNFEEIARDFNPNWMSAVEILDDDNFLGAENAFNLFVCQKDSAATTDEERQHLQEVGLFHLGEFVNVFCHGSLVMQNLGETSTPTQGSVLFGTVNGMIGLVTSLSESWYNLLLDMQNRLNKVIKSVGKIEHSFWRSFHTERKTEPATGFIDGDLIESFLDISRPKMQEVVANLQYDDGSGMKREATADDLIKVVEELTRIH
Chain of UniProt Q5VYK3 (Q5VYK3 whole entry, looked up): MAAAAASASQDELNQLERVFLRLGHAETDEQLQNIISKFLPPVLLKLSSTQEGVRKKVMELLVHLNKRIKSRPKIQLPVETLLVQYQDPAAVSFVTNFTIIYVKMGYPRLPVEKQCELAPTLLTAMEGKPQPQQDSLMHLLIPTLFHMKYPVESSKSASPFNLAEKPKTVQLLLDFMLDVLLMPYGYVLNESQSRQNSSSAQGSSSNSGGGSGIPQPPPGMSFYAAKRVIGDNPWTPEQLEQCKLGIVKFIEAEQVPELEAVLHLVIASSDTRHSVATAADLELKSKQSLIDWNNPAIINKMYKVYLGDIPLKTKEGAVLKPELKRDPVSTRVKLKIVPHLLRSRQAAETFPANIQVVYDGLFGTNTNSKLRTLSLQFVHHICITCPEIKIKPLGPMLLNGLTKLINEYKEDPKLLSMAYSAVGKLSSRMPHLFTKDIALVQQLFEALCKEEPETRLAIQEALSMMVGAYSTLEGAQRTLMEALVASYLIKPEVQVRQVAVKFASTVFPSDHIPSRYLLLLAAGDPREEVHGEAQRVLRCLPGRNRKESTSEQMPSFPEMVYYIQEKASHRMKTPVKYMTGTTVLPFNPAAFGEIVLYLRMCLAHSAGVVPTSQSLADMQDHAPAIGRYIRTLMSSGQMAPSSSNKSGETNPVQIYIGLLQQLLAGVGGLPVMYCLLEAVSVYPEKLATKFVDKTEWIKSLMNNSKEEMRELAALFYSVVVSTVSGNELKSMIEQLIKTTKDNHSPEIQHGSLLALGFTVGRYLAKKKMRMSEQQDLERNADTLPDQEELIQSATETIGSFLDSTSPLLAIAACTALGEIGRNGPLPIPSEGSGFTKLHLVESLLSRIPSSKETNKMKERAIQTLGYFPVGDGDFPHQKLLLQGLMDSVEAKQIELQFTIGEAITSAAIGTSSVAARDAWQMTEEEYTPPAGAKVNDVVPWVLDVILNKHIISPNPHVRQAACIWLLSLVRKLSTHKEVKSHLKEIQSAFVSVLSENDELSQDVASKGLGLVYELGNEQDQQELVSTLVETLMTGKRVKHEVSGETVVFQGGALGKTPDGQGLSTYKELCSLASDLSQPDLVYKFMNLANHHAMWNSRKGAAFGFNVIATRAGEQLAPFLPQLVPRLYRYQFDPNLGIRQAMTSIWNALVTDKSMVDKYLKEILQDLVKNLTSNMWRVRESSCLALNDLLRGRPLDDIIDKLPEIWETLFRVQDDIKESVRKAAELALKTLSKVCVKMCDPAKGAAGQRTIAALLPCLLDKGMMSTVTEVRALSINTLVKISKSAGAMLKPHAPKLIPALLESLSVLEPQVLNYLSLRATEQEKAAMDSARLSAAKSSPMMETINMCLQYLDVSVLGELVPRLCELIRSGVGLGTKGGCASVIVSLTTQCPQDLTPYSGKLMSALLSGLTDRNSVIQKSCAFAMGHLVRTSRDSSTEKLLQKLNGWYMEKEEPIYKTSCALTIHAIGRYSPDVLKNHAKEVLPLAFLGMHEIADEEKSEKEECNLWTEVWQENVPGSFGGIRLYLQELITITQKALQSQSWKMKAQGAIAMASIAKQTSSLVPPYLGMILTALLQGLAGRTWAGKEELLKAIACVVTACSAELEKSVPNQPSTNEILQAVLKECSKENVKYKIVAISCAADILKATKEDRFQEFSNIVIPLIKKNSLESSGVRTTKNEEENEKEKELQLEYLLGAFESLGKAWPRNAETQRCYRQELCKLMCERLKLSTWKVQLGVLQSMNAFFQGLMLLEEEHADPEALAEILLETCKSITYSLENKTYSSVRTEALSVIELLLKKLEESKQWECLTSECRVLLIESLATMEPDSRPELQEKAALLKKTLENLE
Chain of UniProt O75822 (O75822 whole entry, looked up): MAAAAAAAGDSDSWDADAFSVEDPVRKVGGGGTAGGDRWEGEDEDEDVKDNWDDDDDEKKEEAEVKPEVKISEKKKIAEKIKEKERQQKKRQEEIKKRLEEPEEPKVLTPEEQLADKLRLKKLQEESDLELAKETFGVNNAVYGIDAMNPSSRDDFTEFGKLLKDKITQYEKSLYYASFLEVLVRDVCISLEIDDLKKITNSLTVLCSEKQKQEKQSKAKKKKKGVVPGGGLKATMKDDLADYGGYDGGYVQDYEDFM

| Target | log2 fold change [1] | log2 fold change [2] | log2 fold change [3] | log2 fold change [4] | log2 fold change [5] | log2 fold change [6] | log2 fold change [7] | log2 fold change [8] | log2 fold change [9] | log2 fold change [10] |
| --- | --- | --- | --- | --- | --- | --- | --- | --- | --- | --- |
| FAM160A2 isoform 2 (UniProt Q8N612) | -0.208 | -0.145 | -0.085 | 0.192 | -0.186 | -0.101 | -0.083 | 0.046 | 0.093 | – |
| DNAH10 (UniProt Q8IVF4) | 0.062 | -0.052 | -0.092 | 0.037 | 0.093 | 0.043 | 0.102 | – | 0.154 | – |
| CTSH (UniProt P09668) | -0.071 | -0.034 | 0.166 | 0.03 | 0.084 | -0.041 | 0.055 | 0.056 | -0.063 | 0.09 |
| EXOSC10 (UniProt Q01780) | -0.63 (active) | 0 | – | – | 0.017 | – | 0.152 | 0.251 | 0.046 | 0.195 |
| CYFIP1 (UniProt Q7L576) | -0.064 | 0.002 | -0.015 | -0.064 | -0.05 | -0.024 | 0.049 | -0.006 | 0.022 | -0.011 |
| CUX1 isoform 3 (UniProt P39880) | -0.054 | -0.032 | -0.008 | -0.06 | -0.016 | 0.044 | 0.023 | 0.08 | 0.037 | 0.046 |
| ERCC2 (UniProt P18074) | 0.094 | 0.061 | -0.014 | -0.175 | -0.185 | -0.022 | 0.05 | 0.01 | 0.114 | -0.062 |
| EIF3J (UniProt O75822) | -0.067 | 0.266 (active) | 0.001 | -0.019 | -0.018 | 0.008 | 0.022 | -0.014 | 0.033 | -0.013 |
| DHRS7B (UniProt Q6IAN0) | 0.001 | 0.213 | 0.114 | 0.01 | -0.066 | 0.056 | 0.047 | -0.113 | -0.023 | 0.008 |
| EEF1B2 (UniProt P24534) | 0.006 | 0.025 | -0.042 | -0.03 | 0.026 | 0.043 | -0.057 | -0.054 | 0.058 | -0.109 |
| DNM2 isoform 4 (UniProt P50570) | 0.154 | 0.062 | -0.006 | 0.047 | -0.007 | -0.047 | 0.006 | 0.005 | 0.108 | – |
| DNM2 (UniProt P50570) | -0.035 | 0 | -0.054 | -0.003 | -0.099 | 0 | 0.075 | 0.007 | 0.017 | -0.071 |
| DNAH11 (UniProt Q96DT5) | 0.097 | -0.396 | 0.101 | 0.015 | -0.036 | 0.072 | -0.441 | 0.126 | -0.276 | 0.344 |
| DFFB (UniProt O76075) | 0.042 | -0.032 | -0.047 | -0.156 | -0.057 | 0.056 | -0.053 | 0.002 | 0.019 | -0.072 |
| FAM3A (UniProt P98173) | -0.027 | 0.023 | 0.007 | -0.044 | 0.036 | -0.001 | 0.031 | -0.03 | 0 | 0.042 |
| CYP24A1 (UniProt Q07973) | 0.373 | -0.049 | 0.01 | 0.167 | 0.184 | -0.105 | – | -0.057 | -0.074 | 0.101 |
| ESYT1 isoform 2 (UniProt Q9BSJ8) | 0.112 | 0.137 | -0.088 | -0.208 | -0.147 | 0.022 | -0.059 | -0.06 | -0.092 | 0.007 |
| DMAC1 (UniProt Q96GE9) | -0.138 | -0.047 | -0.083 | 0.067 | 0.118 | -0.007 | -0.014 | 0.095 | 0.085 | -0.156 |
| EIF2AK1 (UniProt Q9BQI3) | -0.162 | 0.171 | – | – | -0.068 | – | 0.19 | 0 | -0.025 | -0.035 |

| Target | log2 fold change [1] | log2 fold change [2] | log2 fold change [3] | log2 fold change [4] | log2 fold change [5] | log2 fold change [6] | log2 fold change [7] | log2 fold change [8] | log2 fold change [9] | log2 fold change [10] |
| --- | --- | --- | --- | --- | --- | --- | --- | --- | --- | --- |
| DDB1 (UniProt Q16531) | -0.019 | -0.025 | -0.004 | 0.027 | 0.046 | -0.016 | 0.011 | -0.001 | 0.023 | -0.014 |
| FAM118B (UniProt Q9BPY3) | -0.083 | 0.028 | -0.114 | -0.106 | – | 0.022 | 0.014 | 0.02 | 0.015 | -0.083 |
| DTYMK (UniProt P23919) | 0.044 | 0.007 | 0.042 | 0.041 | -0.151 | -0.029 | 0.045 | 0.002 | 0.078 | -0.019 |
| DENND10 (UniProt Q8TCE6) | 0.033 | – | -0.266 | -0.032 | -0.129 | -0.353 | -0.131 | -0.064 | 0.077 | 0.034 |
| EIF2AK3 (UniProt Q9NZJ5) | 0.082 | 0.535 | -0.201 | -0.072 | -0.017 | -0.067 | 0.845 (active) | – | 0.019 | -0.057 |
| DERPC (UniProt P0CG12) | -0.06 | -0.193 | 0.044 | -0.04 | 0.227 | -0.126 | – | 0.245 | 0.049 | – |
| EIF4E2 (UniProt O60573) | -0.055 | – | -0.094 | -0.052 | -0.232 | -0.004 | 0.082 | -0.059 | 0.035 | -0.127 |
| FAM207A (UniProt Q9NSI2) | 0.002 | 0.076 | -0.071 | -0.087 | 0.006 | -0.059 | – | -0.127 | -0.238 | 0.003 |
| FAM241A (UniProt Q8N8J7) | -0.143 | -0.056 | -0.027 | 0.029 | 0.02 | -0.095 | 0.046 | 0.049 | 0.028 | 0.008 |
| DPYSL2 (UniProt Q16555) | -0.114 | 0.081 | 0.046 | -0.063 | 0 | 0.079 | 0.042 | – | -0.048 | 0.015 |
| DNAJC24 (UniProt Q6P3W2) | -0.079 | – | 0.019 | -0.054 | 0.053 | 0.016 | -0.1 | -0.201 | 0.06 | 0.084 |
| DEGS1 (UniProt O15121) | -0.032 | -0.029 | 0.04 | -0.021 | -0.1 | -0.031 | -0.07 | – | 0.087 | -0.026 |
| DCAF10 (UniProt Q5QP82) | -0.002 | -0.069 | -0.052 | 0.041 | 0.026 | -0.047 | 0.012 | 0.007 | -0.002 | -0.054 |
| DOCK8 (UniProt Q8NF50) | -0.076 | -0.055 | 0.069 | -0.057 | 0.052 | -0.126 | -0.14 | -0.067 | 0.021 | – |
| CWC27 (UniProt Q6UX04) | -0.147 | -0.059 | -0.058 | -0.094 | -0.087 | 0.132 | 0.056 | 0.022 | 0.109 | -0.146 |
| EDRF1 (UniProt Q3B7T1) | -0.04 | -0.209 | – | – | -0.157 | – | -0.275 | -0.114 | 0.045 | – |
| FADS3 (UniProt Q9Y5Q0) | -0.11 | 0.044 | 0.108 | -0.012 | -0.109 | -0.013 | 0.034 | -0.037 | 0.059 | -0.033 |
| ECPAS (UniProt Q5VYK3) | 0.031 | 0.105 | -0.067 | -0.038 | -0.255 (active) | 0.077 | -0.011 | -0.043 | 0.021 | -0.202 |
| EGR1 (UniProt P18146) | -0.257 | 0.141 | -0.001 | -0.352 | – | -0.295 | -0.24 | -0.106 | -0.121 | 0.139 |
